Test results reported in PubChem BioAssay AID720519 (National Center for Advancing Translational Sciences (NCATS), 2013).
Results filed as inconclusive are left out. The source made the active and inactive calls. Calls follow the shape of the dose curve; as a rule, active = well fitted activation curve with a large enough effect; inconclusive = small, poorly fitted or top-dose-only effect; inactive = flat fitted curve, though single readings scatter.

Assay: qHTS for Inhibitors of Cell Surface uPA Generation: Confirmatory Assay for Cherry-picked Compounds
Conditions: cell surface uPA activity generation, qHTS confirmation; series mostly up to 115 µM
How it was run: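 RAW 264.7 cells at 4000/well, incubated overnight, then treated with compounds. After 24 h at 37 C, viability was read by ATPlite luminescence. An increase in signal indicates blocked uPA-dependent LF entry.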

Potency, inactive:
O=C(NCCCN1CCCC1=O)c1cccc(Oc2ccccc2)c1
COc1ccc2nc(C)cc(Nc3ccccc3O)c2c1
COc1ccc(CCNC(=O)Cn2c(=O)n(-c3cc(F)ccc3F)c(=O)c3sccc32)cc1OC
O=C1CCCc2ccccc2N1Cc1ccc(F)cc1
O=C(Nc1cccc(NC(=O)c2ccc(F)cc2)c1)c1ccc(F)cc1
C[C@H](CO)N1C[C@H](C)[C@H](CN(C)S(=O)(=O)c2cn(C)cn2)Oc2ccc(NC(=O)Nc3ccc(C(F)(F)F)cc3)cc2CC1=O
COCCn1nnnc1C(C(C)C)N1CCCC(C)C1 (stereo not drawn)
C[C@@H](CSc1ccccc1)CN1CC[C@H](O)CCC1=O
Cc1ccc(-c2cc(C(=O)NCC3CCCO3)no2)cc1 (stereo not drawn)
COC(=O)C1=CN(Cc2ccc(F)cc2)C=C(C(=O)OC)C1c1ccc(O)c(OC)c1
COc1cc2oc(=O)ccc2cc1[C@H](O)[C@@H](O)C(C)(C)O
COCCNC(=S)N(CCc1c(C)[nH]c2ccccc12)Cc1ccco1
COc1ccc(C2=C/C(=C\c3ccccc3OC(C)=O)C(=O)O2)cc1
CC1=CC(C)C(C[N+]2(C)CCCCC2)C(C)C1 (stereo not drawn)
COc1ccc(NC(=O)CN2C(=O)CSc3ncccc32)cc1
Cc1ccc2oc(C(=O)N(Cc3ccc(N(C)C)cc3)C3CCS(=O)(=O)C3)c(C)c2c1 (stereo not drawn)
CCC(C)NC(=O)c1ccc2nc(-c3ccc(OC)c(OC)c3)c(-c3ccc(OC)c(OC)c3)nc2c1 (stereo not drawn)
CCNC(=S)NNC(=O)c1ccncc1
CCC(CC)Nc1ccc(C(CC(N)=O)NC(=O)Cc2ccc(Br)cc2)cc1[N+](=O)[O-] (stereo not drawn)
COCCNS(=O)(=O)c1cc(OC)c(C)cc1C
Cc1cc(C)nc(NC(=O)CSc2nccc(C)n2)n1
CC1CC(C)(C)Nc2ccc(N=O)cc21 (stereo not drawn)
Cc1ccc(N2C(=O)CC(N3CCN/C3=C3\CC/C(=C\c4ccccc4)C3=O)C2=O)cc1 (stereo not drawn)
C=C(C)C(=O)O[C@H]1C/C(C)=C\C(=O)/C=C(\C)[C@H](O)[C@@H]2OC(=O)C(=C)[C@@H]21
CC1(C(=O)OCC(=O)Nc2ccc(Cl)cn2)CC1(Cl)Cl (stereo not drawn)
CC(C)(C)n1ncc2c(=O)n(Cc3ccc(Cl)cc3)cnc21
CCn1c(SC(C)C(=O)NC2CCCC2)nc2cc(S(N)(=O)=O)ccc21 (stereo not drawn)
CCC(COC)NC(=O)CCc1nnc(Cc2c[nH]c3ccccc23)o1 (stereo not drawn)
CCOC(=O)[C@H]1[C@H]2COc3ccc(Br)cc3[C@@H]2N2C(=O)c3c(C)cc(C)cc3NC(=O)[C@@]12C
O=C(NCC1CCCO1)c1ccc(NC(=O)c2ccc([N+](=O)[O-])cc2)cc1 (stereo not drawn)
COc1ccccc1N1CCN(CC(=O)c2c(C)[nH]c3ccccc23)CC1
CCCCN(CC(=O)Nc1cccc(S(=O)(=O)N2CCCC2)c1)Cc1nc2ccccc2c(=O)[nH]1
O=C(c1ccc(NC(=S)NCc2ccc(Cl)cc2)cc1)N1CCCCC1
COc1ccc(CC(=O)OCC(=O)NNC(=O)c2ccccc2)cc1
N#CCC(=O)N/N=C/c1ccc(OCC(=O)Nc2ccc(F)cc2)cc1
CCC(=O)N1CCC(NC(=O)Nc2ccc(OC(F)(F)F)cc2)CC1
CC1(CC(=O)N/N=C/c2cc(Br)c(O)cc2O)OCCO1
CCN(CC)S(=O)(=O)c1ccc(C(=O)Nc2nnc(COC)o2)cc1
